Experimental data reported in PubChem BioAssay AID624330 (Southern Research Specialized Biocontainment Screening …, 2012).
About 2,100 (0.62%) of roughly 340,000 compounds were called active.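 How the source made its calls: active means first-screen hits whose inhibition reached a set limit at any dose in the follow-up dose series; inconclusive means inhibition above the set first-screen limit but never retested; inactive means the rest.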 These entries were drawn from the full list. Measured potencies and affinities stand elsewhere.

What follows are molecules tested against Rac GTPase-activating protein 1 (Homo sapiens) (UniProt Q9H0H5) (assay: blockers of MgcRacGAP-driven Rac1 GTP hydrolysis – biochemical, ADP Hunter fluorescence, primary and confirmatory, confirmation (AID 624330;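 further: fluorescence reports GDP produced by GAP-driven GTP hydrolysis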)). Conditions: MgcRacGAP-stimulated Rac1 GTP hydrolysis, at 30 µM, hits give high values, GST-tagged Rac1 F28L mutant substrate.
Rac GTPase-activating protein 1 (Homo sapiens), sequence (Q9H0H5 whole entry, looked up): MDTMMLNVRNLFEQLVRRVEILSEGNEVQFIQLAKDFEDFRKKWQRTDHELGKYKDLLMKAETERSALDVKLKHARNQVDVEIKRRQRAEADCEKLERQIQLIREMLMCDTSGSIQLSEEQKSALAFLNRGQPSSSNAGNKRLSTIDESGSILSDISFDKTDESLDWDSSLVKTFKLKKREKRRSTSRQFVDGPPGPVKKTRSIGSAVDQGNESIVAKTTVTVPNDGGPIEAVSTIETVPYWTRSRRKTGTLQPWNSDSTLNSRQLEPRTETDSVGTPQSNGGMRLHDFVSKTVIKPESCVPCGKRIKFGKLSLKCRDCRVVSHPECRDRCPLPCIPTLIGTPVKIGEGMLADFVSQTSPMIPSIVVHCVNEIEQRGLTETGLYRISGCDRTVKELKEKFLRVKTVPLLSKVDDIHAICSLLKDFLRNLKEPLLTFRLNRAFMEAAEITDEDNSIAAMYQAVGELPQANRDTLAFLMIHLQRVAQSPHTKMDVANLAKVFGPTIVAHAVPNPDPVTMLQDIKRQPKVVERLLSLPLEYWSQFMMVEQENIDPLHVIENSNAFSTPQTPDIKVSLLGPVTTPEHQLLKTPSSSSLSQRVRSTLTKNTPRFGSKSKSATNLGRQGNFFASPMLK

inhibition, inactive:
CCOC(=O)c1ccc(NC(=S)NCCCn2ccnc2)cc1 -38.2%
COc1ccc(CCN2CN(S(=O)(=O)c3ccccc3)c3nc4ccccc4nc32)cc1OC 2.57%
CCOc1ccc(NC(=S)N(Cc2ccc(N(C)C)cc2)Cc2ccco2)cc1 1.67%
O=C(O)C1CCCN1S(=O)(=O)c1ccc2ccccc2c1 (stereo not given) -1.39%
COC(=O)c1cccc(NS(=O)(=O)c2ccc(OC)c(OC)c2)c1C 4.85%
O=C(CCCc1cccs1)Nc1nc(-c2ccc(F)cc2)cs1 9.23%
O=C(c1cccs1)N1CCN(c2ncc(C(F)(F)F)cc2Cl)CC1 8.94%
O=C(Cc1ccc(Cl)cc1)Nc1ccc2c(c1)C(=O)NC2=O 10.3%
COc1ccc(-c2c(-c3ccsc3)oc(=O)c3cc(OC)c(OC)cc23)cc1 3.56%
O=C(O)c1cccc(-n2c(/C=C/c3ccccc3)nc3ccccc3c2=O)c1 -7.35%
COc1ccc(/C=N/Nc2nc3ccccc3c(=O)n2-c2ccccc2)cc1OC 8.28%
COc1ccc(/C=C/c2ccc3cccc(O)c3n2)cc1Br 5.56%
CCOc1cc(/C=C/c2nc3ccccc3c(=O)[nH]2)ccc1O 11.1%
O=C(O)c1ccc(-n2c(/C=C/c3ccccc3)nc3ccccc3c2=O)cc1 -4%
COc1cc(/C=C/c2ccc3cccc(O)c3n2)cc(OC)c1OC 3.89%
Cc1cc(C)cc(Nc2c3c(nc4ncnn24)CCC3)c1 8.12%
CCC1=C(OC(=O)N(CC)CC)N2C(=O)OC(=NCCOC)[C@]2(Cc2ccccc2)[C@H]2C1=CC[C@H]1C(=O)N(CC(=O)OC)C(=O)[C@H]12 11.9%
CN(C(=O)c1cccc(NC(=O)Cc2ccc(NC(=O)C3CCN(C(=O)C4CC4)CC3)cc2)c1)C1CCC1 6.53%
O=C(NCc1cccnc1)C1CC(c2cccc(Br)c2)=NO1 (stereo not given) 0.07%
CC(C(=O)NCc1ccc(F)cc1)c1ccc([N+](=O)[O-])cc1 (stereo not given) 8.32%
CN1CCN(S(=O)(=O)c2ccc(Oc3ccc(F)cc3Br)nc2)CC1 6.58%
CCC1CCCCN1C(=S)NC(=O)c1cc(Br)ccc1Cl (stereo not given) 4.56%
CCc1nnc(NC(=O)Cn2nnc(-c3ccccc3F)n2)s1 5.2%
CCCCCCCn1c2c(c(=N)c3ccccc31)CCC2 9.88%
CCCCCn1c2c(c(=N)c3ccccc31)CCC2 7.04%
